For this assay, the target named is Cytochrome P450 2D6 (Homo sapiens) (UniProt P10635). The assay can be described thus: qHTS Assay for Inhibitors and Substrates of Cytochrome P450 2D6 (AID 891). Further: nearly all actives have a fitted effect of over 60% in size. Conditions: recombinant CYP2D6, luciferin-ME EGE luminescence; series mostly up to 57.1 µM. In a few lines:
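Human CYP2D6 (5 nM) with 30 uM Luciferin-ME EGE (at Km) in 100 mM KPO4, compound preincubated 10 min, then NADPH regeneration system for 60 min at room temperature. Luciferin read by luminescence; normalized to 1.43 uM quinidine.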

Records with an inconclusive call do not appear. The source made the active and inactive calls. The call rests on the fitted dose curve; in most records, active means well fitted inhibition curve with a large enough effect; inconclusive means small, poorly fitted or top-dose-only effect; inactive means no such curve, though single readings can be large or run the other way.
Potency means the concentration at half of the fitted maximal effect.

Sequence of Cytochrome P450 2D6 (Homo sapiens) (P10635 whole entry, looked up): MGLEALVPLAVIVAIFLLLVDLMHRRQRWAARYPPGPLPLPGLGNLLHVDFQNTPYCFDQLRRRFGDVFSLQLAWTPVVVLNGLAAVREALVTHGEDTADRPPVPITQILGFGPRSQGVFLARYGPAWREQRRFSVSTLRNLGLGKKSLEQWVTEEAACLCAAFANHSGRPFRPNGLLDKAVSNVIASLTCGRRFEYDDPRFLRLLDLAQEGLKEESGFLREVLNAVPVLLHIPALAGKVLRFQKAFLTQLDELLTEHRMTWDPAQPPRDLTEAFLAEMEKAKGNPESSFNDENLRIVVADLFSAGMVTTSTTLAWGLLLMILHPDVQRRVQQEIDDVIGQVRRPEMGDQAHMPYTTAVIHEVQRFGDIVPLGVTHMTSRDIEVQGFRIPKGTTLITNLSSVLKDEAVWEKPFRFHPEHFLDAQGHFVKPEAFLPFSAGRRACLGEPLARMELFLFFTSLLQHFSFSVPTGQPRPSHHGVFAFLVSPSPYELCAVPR

On to `Cc1ccccc1-c1nccc(NCc2cccs2)n1`, for which the Potency was 2510 nM (active). Then `COc1ccc(-n2c(=O)c(-c3cccs3)nc3cnc(N(C)C)nc32)cc1`, with “inactive”; and `CN(C)Cc1ccccc1-c1nc(N(C)C)c2ccccc2n1`, with 2510 nM (active); and `CN(C)C(=O)c1ccc(-c2cncnc2NCCc2cnc[nH]2)cc1`, with 794 nM (active).

As to `COc1ccc2[nH]cc(CCNc3ncnc4ccc(-c5cccnc5)cc34)c2c1`, the Potency is 7940 nM (active). Then `c1csc(CNc2ccnc(-c3ccoc3)n2)c1`, with 3160 nM (active); and `FC(F)(F)c1ccccc1-c1ccc2ncnc(NCc3cccnc3)c2c1`, with 1580 nM (active).

The record behind these values is PubChem BioAssay (NCATS).
